Data as given in PubChem BioAssay (NCATS).
Inconclusive results are not listed. A call without a number means that no potency is given here. Unmarked numbers belong to inactive results. Calls of active or inactive are those of the source. Calls follow the shape of the dose curve; as a rule, active = well fitted cell-killing curve with a large enough effect; inconclusive = small, poorly fitted or top-dose-only effect, or effect the other way; inactive = flat fitted curve, though single readings scatter.

Key:
Assay in all cases: Primary qHTS to identify gynecologic anti-cancer compounds using libraries of approved drugs and bioactive compounds (AID 1345084); also: nearly all actives have a fitted effect of over 55% in size
CAOV3 = settings: Gynecologic cancer cell panel viability, ATPlite luminescence, 48 h; series mostly up to 57.5 µM
How it was run: (§1)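 Cytotoxicity screen measuring ATP content by luciferase luminescence. Each compound is applied at five concentrations for 48 h at 37 C with 5% CO2.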

CASKI = settings: Gynecologic cancer cell panel viability, ATPlite luminescence, 48 h; series mostly up to 57.5 µM
How it was run: as §1

HeLa = settings: Gynecologic cancer cell panel viability, ATPlite luminescence, 48 h; series mostly up to 57.5 µM
How it was run: as §1

JEG-3 = settings: Gynecologic cancer cell panel viability, ATPlite luminescence, 48 h; series mostly up to 57.5 µM
How it was run: as §1

OV90 = settings: Gynecologic cancer cell panel viability, ATPlite luminescence, 48 h; series mostly up to 57.5 µM
How it was run: as §1

Tov-21-G = settings: Gynecologic cancer cell panel viability, ATPlite luminescence, 48 h; series mostly up to 57.5 µM
How it was run: as §1

Tov112D = settings: Gynecologic cancer cell panel viability, ATPlite luminescence, 48 h; series mostly up to 57.5 µM
How it was run: as §1

Es-2 = settings: Gynecologic cancer cell panel viability, ATPlite luminescence, 48 h; series mostly up to 57.5 µM
How it was run: as §1

Hek293T = settings: Gynecologic cancer cell panel viability, ATPlite luminescence, 48 h, control line for the selectivity index; series mostly up to 57.5 µM
How it was run: as §1

PA-1 = settings: Gynecologic cancer cell panel viability, ATPlite luminescence, 48 h; series mostly up to 57.5 µM
How it was run: as §1

SKOV3 = settings: Gynecologic cancer cell panel viability, ATPlite luminescence, 48 h; series mostly up to 57.5 µM
How it was run: as §1
Potency is read from the fitted curve at half-maximal effect.

Structure (SMILES) | Potency (CAOV3) | Potency (CASKI) | Potency (HeLa) | Potency (JEG-3) | Potency (OV90) | Potency (Tov-21-G) | Potency (Tov112D) | Potency (Es-2) | Potency (Hek293T) | Potency (PA-1) | Potency (SKOV3)
COc1cc([C@H]2O[C@H](c3cc(OC)c4c(c3)OCO4)[C@H](C)[C@H]2C)cc(OC)c1OC | inactive | inactive | inactive | inactive | 8.91 µM (active) | inactive | inactive | – | – | – | –
Cc1cc(-c2cnc(N)c3c(-c4ccc5scnc5c4)csc23)n(C)n1 | inactive | inactive | inactive | inactive | – | – | inactive | inactive | inactive | inactive | –
CC(=O)Nc1cccc(Nc2ncnc(N3CCC(OCc4ccc(OC(F)(F)F)cc4)CC3)n2)c1C | inactive | inactive | inactive | inactive | inactive | inactive | inactive | inactive | – | inactive | –
CCN(CCNC(=O)Nc1ccccc1Br)c1cccc(C)c1 | inactive | inactive | inactive | – | inactive | inactive | inactive | inactive | inactive | inactive | inactive
OC1C=C2C3CN(Cc4cc5c(cc43)OCO5)C2CC1O (configuration not stated) | inactive | inactive | – | inactive | – | – | – | 25.1 µM (active) | 8.91 µM (active) | 14.1 µM (active) | –
CNc1ccc([N+](=O)[O-])c(Nc2ccc3[nH]ncc3c2)n1 | inactive | inactive | 25.1 µM (active) | inactive | inactive | – | – | – | – | – | inactive
Cc1c[nH]c2ncnc(N3CCC(CN)(C(=O)Nc4cccc(OC(=O)N(C)C)c4)CC3)c12 | inactive | inactive | inactive | inactive | 11.2 µM (active) | – | inactive | inactive | – | inactive | 22.4 µM (active)
Cc1nc(C#Cc2ccnc(Cl)c2)c(C)n1-c1ccc(F)cc1 | inactive | inactive | inactive | inactive | inactive | inactive | inactive | inactive | – | inactive | –
N#Cc1ccc(COc2ccc(-c3cccc4nc(NC(=O)C5CC5)nn34)cc2)cn1 | 22.4 µM (active) | inactive | inactive | inactive | inactive | inactive | – | inactive | inactive | inactive | –
C/C=C(\C)C(=O)OC1C(C)C2(O)C(C=C(CO)CC3(O)C(=O)C(C)=CC32)C2C(C)(C)C12OC(C)=O (configuration not stated) | inactive | inactive | inactive | inactive | – | inactive | inactive | 0.224 µM (active) | inactive | inactive | inactive
CC(C)(O)C(=O)N1CCN(c2ccc(C(F)(F)F)c(C3=C(c4c[nH]c5ccccc45)C(=O)NC3=O)c2)CC1 | inactive | inactive | – | – | inactive | inactive | inactive | inactive | inactive | inactive | –
C=CC(=O)Nc1cc(-n2c(=O)ccc3cnc4ccc(-c5ccc(NS(C)(=O)=O)cc5)cc4c32)ccc1C | inactive | inactive | inactive | inactive | inactive | – | inactive | inactive | inactive | – | –
CC(C)c1cc2c(N3CCN(C4=NCC(C)(C)S4)CC3)ncnc2s1 | inactive | inactive | inactive | inactive | – | inactive | inactive | inactive | – | – | –
Cc1ccc(-c2cn3c4c(sc3n2)CCCC4)cc1 | 10 µM (active) | 17.8 µM (active) | 12.6 µM (active) | – | – | 12.6 µM (active) | 12.6 µM (active) | 11.2 µM (active) | 12.6 µM (active) | – | 15.8 µM (active)
CCCCc1c(-c2ccc(OC)cc2)[nH]c2nccnc12 | inactive | inactive | inactive | inactive | inactive | inactive | inactive | inactive | inactive | inactive | –
O=C(Nc1cccc([N+](=O)[O-])c1)c1cccc(S(=O)(=O)N2CCCCCC2)c1 | inactive | inactive | inactive | inactive | – | inactive | inactive | inactive | – | inactive | –
CNS(=O)(=O)c1ccccc1Nc1nc(Nc2ccc(N3CCN(C)CC3)cc2OC)ncc1Br | 2.24 µM (active) | 7.94 µM (active) | – | – | – | – | 12.6 µM (active) | – | 14.1 µM (active) | 2 µM (active) | –
